Rows were chosen to be rich in hits. Some 13% of all compounds tested hit in one or more screens of this group.
HCMV inh: qHTS Assay for inhibitors of the human cytomegalovirus (HCMV); AID 1259415, 2018; 410,000 compounds, 4.5% hits; activity change, negative = inhibition, % at 57.5 µM; HFF cells, HCMV-luciferase reporter, 72 h; stronger effect = lower value; in the data active = activity change below about -60%; inconclusive = no clear call, values can overlap the other calls; inactive = above about -39%
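Two-dose cell screen: HFF monolayers treated with compounds and infected with luciferase-expressing HCMV at 1 PFU/cell, 72 h at 37C, then lysed for luciferase measurement.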
Pf growth 96h: Primary qHTS for delayed death inhibitors of the malarial parasite plastid, 96 hour incubation; Potency, µM (doses to about 28.7 µM), for the others: top-dose activity change, negative = inhibition, hits mostly inhibitors; 320,000 compounds, 6.9% hits; P. falciparum luciferase reporter growth, 96 h; also: potency is read from the fitted curve at half-maximal effect
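Two parasite generations (96 h, 37 C, 5% CO2) of compound exposure in infected erythrocytes (0.05% parasitemia, 2% hematocrit). Luciferase-reporter P. falciparum; decreased luminescence indicates inhibited growth, aimed at apicoplast-acting delayed death.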
Pf growth 48h: Primary qHTS for delayed death inhibitors of the malarial parasite plastid, 48 hour incubation | Potency, µM (highest dose often 28.7 µM), inactives show at the highest dose activity change, negative = inhibition, actives largely listed as inhibitors | P. falciparum luciferase growth in erythrocytes, 48 h | 310,000 compounds, 5.9% hits; also: potency is read from the fitted curve at half-maximal effect
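Luciferase-expressing P. falciparum in infected erythrocytes (2% hematocrit, 0.1% parasitemia final) in RPMI 1640/0.5% Albumax were exposed to compound for 48 hours at 37 C, 5% CO2; growth read as luminescence.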
HCV inh: qHTS Assay for Inhibitors of Hepatitis C Virus (HCV) | Potency, µM (series often up to 41.8 µM), inactives show at the top dose activity change, negative = inhibition, usual class: inhibitors | Huh7.5.1 HCVcc-Cre infection, luciferase reporter, 44 h | 340,000 compounds, 3.4% hits; also: potency is read from the fitted curve at half-maximal effect
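Infectious HCVcc-Cre (~0.5 moi) was added to cells just after compound, with cells seeded 4 h earlier at 1,000 per well. Luciferase activity after 44 h culture reported infection; substrate was incubated 15 min at room temperature before reading.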
Numbers without * were called inactive; ? = inconclusive; nt = no result given; ! = not confirmed by another sample; [ ] = another dose, or the depositor's remark. Unless noted, calls follow the shape of the dose curve; as a rule, active = well fitted inhibition curve with a large enough effect; inconclusive = small, poorly fitted or top-dose-only effect, or another doubt; inactive = no such curve, though single readings can be large or run the other way. % is scaled to controls: 0 for no effect and ±100 for the full control effect.

SMILES | HCMV inh | Pf growth 96h | Pf growth 48h | HCV inh
N#Cc1cc(Oc2ccccc2)c(-n2nnc3ccccc32)cc1C#N | 20.4 | 3.1% | -0.7% | 10.2%
Cc1cccc(NC(=O)Cn2cc(C(=O)c3ccccc3)c3ccccc32)c1 | -79.6* | nt | nt | nt
CCOC(=O)C1CCCN(C(=O)Cc2ccc(C)cc2)C1 (centres undefined) | -35.4 | 1.3% | nt | 2.6%
Cc1ccc(-n2c(SCC(=O)NCc3ccco3)nc3sc(C)c(C)c3c2=O)cc1 | 3.9 | nt | -1.6% | ?
O=C(c1cc(C(=O)NCCc2ccccc2)c(=O)n(CCc2ccccc2)c1)c1cc(Cl)ccc1O | -14.9 | 0.415µM* | 0.828µM* | ?
Cc1ccc(NC(=O)CC(C)S(=O)(=O)c2ccc3c(c2)NC(=O)CO3)c(Cl)c1 (centres undefined) | -38.0 | 42.2% | -3.7% | -17.6%
CC(C(=O)O)c1ccc2c(c1)Cc1cccnc1O2 (centres undefined) | nt | 1.51µM* | -7.4% | nt
C#CCOCCOCCOCCNc1nc(N2CCN(C(=O)CCCCCCCCCCNC(=O)[C@H](CCCCN)n3cc(C[C@@H](C)CC)nn3)CC2)nc(N2CCN(C(=O)CCCCCCCCCCNC(=O)[C@@H]([C@H](C)O)n3cc(C)nn3)CC2)n1 | nt | 0.37µM* | 2.08µM* | ?
CCCSc1nnc2c(n1)OC(CC)N(C(C)=O)c1ccccc1-2 (centres undefined) | 9.3 | nt | nt | nt
Cc1cccc(CSc2nc3c(c(-c4cccs4)c2C#N)CN(C)CC3)c1 | -2.6 | ? | ? | ?
COc1ccc(C(=O)Nc2cc(C)on2)cc1[N+](=O)[O-] | 14.1 | 19.2% | -6.0% | -8.9%
c1cc2nnnn2nc1N1CCCCC1 | 19.0 | -14.2%[5.75 µM] | -10.2% | 16.2%
CCCN(CC(=O)Nc1ccccc1C)C(=O)C1CCN(S(=O)(=O)c2ccc(C)c(C)c2)CC1 | -61.4* | nt | nt | nt
C=CCS/C(N)=N\N=C\c1c(O)ccc2ccccc12 | 53.1 | 66.9% | 69.8% | 22.4µM*
N#Cc1ccc(-c2cccnc2)nc1SCc1ccc(Cl)c(Cl)c1 | -35.5 | ? | 9.28µM* | 11.2µM*
CCN(CC)S(=O)(=O)c1ccc2oc(C(=O)NCc3ccc(F)cc3)c(C)c2c1 | ? | nt | 8.28µM* | ?
Cc1ccc(-c2ccc(/C=N/NC(N)=S)o2)cc1 | 99.1 | ? | ? | 11.2µM*
Cc1c(C(=O)NCc2cccc(Cl)c2)sc2nc[nH]c(=O)c12 | 3.4 | nt | nt | nt
CCc1c(C)sc2c1CCN(Cc1ccc(C#N)cc1)C2c1ccccc1 (centres undefined) | -24.0 | nt | nt | nt
O=C(CCS(=O)(=O)c1ccc(Br)cc1)N1CCN(c2ccc(Cl)cc2)CC1 | -78.7* | ? | 17.9% | -9.5%
COc1cc(OC)c(N(C)C(=O)Cn2ncc3c([nH]c4ccccc43)c2=O)cc1Cl | 19.2 | nt | nt | nt
CN[C@@H]1C[C@@H](c2ccc(Cl)c(Cl)c2)c2ccccc21 | nt | 13.5µM* | 15.1µM* | nt
COc1ccccc1NS(=O)(=O)c1ccc(C(=O)Nc2ncccc2O)cc1 | nt | ? | 4.65µM* | 5.4%
CCNC(=O)Nc1nc2ccccc2s1 | 8.3 | 296.3% | 183.9% | 8.9%
CCCS(=O)(=O)N1CCCC(C(=O)NCCCOC)C1 (centres undefined) | 22.4 | nt | nt | nt
SMILES | HCMV inh | Pf growth 96h | Pf growth 48h | HCV inh
N/C(=N\OC(=O)c1cccc(Br)c1)c1ccccc1 | 264.1 | 41.3% | 61.7% | 11.2µM*
Cc1ccc(NC(=O)CC2SC(=O)NC2=O)cc1 (centres undefined) | 9.7 | 1.2% | -3.8% | 2.9%
OCC1(CCOc2ccccc2)CCN(Cc2ccc(OC(F)F)cc2)CC1 | 12.9 | 10.4µM* | 8.3% | 12.6µM*
Oc1ccc(NCc2ccc(OCc3ccccc3)cc2)cc1 | -62.9*! | 2.8% | 1.2%[0.00184 µM] | -23.4%
Cc1cccc(-n2cc[nH]c2=S)c1C | -69.0* | -8.9% | 4.2% | 2.6%
Cc1cc(=O)[nH]c(N/N=C/c2c(C)nn(-c3ccc(F)cc3)c2Cl)n1 | ? | 10.4µM* | 4.65µM* | -28.5%
CCc1cc(C(=O)OC)c(NC(=O)CN2CCN(C(=O)c3ccco3)CC2)s1 | 19.9 | ? | 1.65µM* | nt
COc1ccc(Cc2nc(-c3cccs3)no2)cc1OC | -25.1 | 0.4% | nt | ?
Cc1cc(Cl)ccc1NC(=O)CS(=O)(=O)c1cccc2nsnc12 | -18.5 | nt | nt | nt
CC(C)C[C@H](NC(=O)c1[nH]cnc1C(=O)N[C@@H](C)c1ccccc1)C(=O)OC(C)(C)C | -26.9 | ? | ? | 0.7%
Cc1ccc(S(=O)(=O)CCc2nc3ccccc3[nH]2)cc1C | -26.5 | ? | ? | -5.6%
COc1ccc(NC(=O)C(=O)NCC2(c3ccccc3)CCCC2)c(OC)c1 | 3.7 | nt | nt | nt
S=C(Nc1ccc(Cl)cc1)Nc1cccc2cnccc12 | -97.7* | 11.7µM* | ? | ?
c1cc2c(c(NC3=NCCN3)c1)CCCC2 | nt | 10.7µM* | ? | nt
COc1ccc(Cn2c(C(=O)O)c(CNCc3ccc(C)o3)c3ccc(C)cc32)cc1 | -37.8 | nt | nt | nt
CC(C)c1cccc(-c2nc3c(NCc4cccc(N(C)C)c4)nccc3[nH]2)c1 | -0.3 | nt | nt | nt
CN1CCN(c2csc3ccc(F)cc3c2=O)CC1 | 4.0 | nt | nt | nt
CC(=O)N1c2ccccc2C(C)(c2ccc(C)cc2)CC1(C)C (centres undefined) | 1.0 | nt | nt | nt
Cc1cc(C)n(-c2nc3cc(Cl)ccc3nc2Nc2ccc(CC(=O)O)cc2)n1 | 2.1 | nt | nt | nt
O=C(Nc1cccc(C(F)(F)F)c1)c1cc(-c2ccc(Cl)s2)nc2ccccc12 | -1.1 | nt | nt | nt
O=C(O)/C=C/C(=O)c1c(-c2ccccc2)[nH]c2ccccc12 | 0.8 | 4.15µM* | 6.57µM* | 2.6%
O=C(NCc1ccc(F)cc1)c1cc(-c2ccncc2)nc2ccccc12 | -6.5 | ? | 3.7µM* | -24.6%
COc1cc(/C=C/C(=O)c2ccc3c(c2)OCO3)cc(Cl)c1O | -62.3* | ? | -23.1% | -19.2%
O=C(NC(Cc1ccccc1)C(=O)N1CCN(c2ccccc2O)CC1)c1ccccc1 (centres undefined) | -11.4 | 6.57µM* | 8.28µM* | ?
Cc1cc(Oc2ccc(=O)n(C)n2)nc(Oc2ccc(=O)n(C)n2)n1 | -1.4 | 10.4µM* | 5.5% | 2.8%
c1ccc2c(Nc3ccc4c(c3)OCCO4)c3c(nc2c1)CCCC3 | -72.9* | ? | ? | ?
c1ccc(-n2ncc3c(NCc4ccc5c(c4)OCO5)ncnc32)cc1 | 17.7 | ? | -1.1% | -15.8%
COc1ccc(CNCC(O)(c2ccccc2)c2ccc(F)cc2)cc1OC (centres undefined) | ? | 8.28µM* | 7.38µM* | 10µM*
C/C(=N\Nc1cccc([N+](=O)[O-])c1)c1ccccc1O | -22.4 | 101.3% | 98.0% | ?
